D1 agonist – Allosteric Agonists of the Human D1 Dopamine Receptor: qHTS; actives 1% (n = 360,000); AID 504660, 2011; HEK293 T-REx D1 cells, calcium flux, agonist mode; D(1A) dopamine receptor (Homo sapiens), P21728; activation, % at 2 µM; in the data active = activation above about 30%
Target sequence (P21728 whole entry, looked up): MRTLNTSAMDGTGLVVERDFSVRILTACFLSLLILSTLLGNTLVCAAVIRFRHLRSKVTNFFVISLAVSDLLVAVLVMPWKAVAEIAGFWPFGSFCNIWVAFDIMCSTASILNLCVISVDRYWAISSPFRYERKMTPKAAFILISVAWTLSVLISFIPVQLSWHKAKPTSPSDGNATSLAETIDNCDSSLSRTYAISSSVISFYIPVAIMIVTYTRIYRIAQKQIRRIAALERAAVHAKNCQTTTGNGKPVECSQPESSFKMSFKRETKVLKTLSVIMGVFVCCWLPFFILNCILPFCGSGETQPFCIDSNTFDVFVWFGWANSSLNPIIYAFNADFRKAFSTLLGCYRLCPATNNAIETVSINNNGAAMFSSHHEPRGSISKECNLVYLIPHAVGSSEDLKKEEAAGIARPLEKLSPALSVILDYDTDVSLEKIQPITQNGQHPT
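Agonism was scored from calcium flux recorded over 180 s (1 read/s) after pintool compound addition, following a 10-cycle baseline. Cells were inducible force-coupled HEK293 TREx D1, plated overnight at 30 C and loaded with no-wash calcium dye.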
DRD3 antagonist – qHTS of D3 Dopamine Receptor Antagonist: qHTS | D(3) dopamine receptor (Homo sapiens), P35462 | D3R cells, DiscoveRx beta-arrestin luminescence, antagonist mode; stronger effect = lower value | AID 652054, 2013 | actives 2.5% (n = 360,000) | max response, negative = inhibition, %; in the data active = max response below about -50%; inconclusive = no clear call, values can overlap the other calls
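Cells expressing the human receptor were seeded at 1500 cells/well, incubated overnight at 37 degrees C in 5% CO2, then exposed to library compounds with dopamine controls for 90 minutes at 37 degrees C before luminescent detection.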
D1 antagonist – Antagonist of Human D 1 Dopamine Receptor: qHTS; D(1A) dopamine receptor (Homo sapiens), P21728; HEK293 TREx D1 cells, calcium flux, dopamine EC80; stronger effect = lower value; activity change, negative = inhibition, % at 10 µM; actives 3.2% (n = 360,000); in the data active = activity change below about -30%
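Inducible Hek293 Trex D1 cells (tetracycline, overnight, 30 C). Calcium dye 30–90 min RT. Antagonist mode: EC80 dopamine added after 180 s compound read.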
DRD3 agonist – qHTS of D3 Dopamine Receptor Agonist: qHTS | max activation, % | D3R DiscoveRx beta-arrestin cells, luminescence, 90 min | D(3) dopamine receptor (Homo sapiens), P35462 | AID 652048, 2013 | actives 0.58% (n = 410,000); in the data active = max activation above about 30%
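Agonist-mode cell screen: cells plated at 1500/well and incubated overnight at 37 °C, then exposed to library compounds for 90 min at 37 °C. Detection reagent was added for 30–60 min at room temperature, and luminescence was read.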
D1 potentiator – Potentiators of Human D1 Dopamine Receptor: qHTS; D(1A) dopamine receptor (Homo sapiens), P21728; HEK293 TREx D1 cells, calcium flux, dopamine EC20 potentiation; potentiation, % at 10 µM; actives 0.036% (n = 360,000); AID 504651, 2011; in the data active = potentiation above about 30%
Of the large screens only hits and unclear results are named; the others gave an inactive call; ! = not active in a repeat. A selection: hits, their analogues and other compounds. The true share with any hit is near 6%.

O=C(C1=C[C@@H](c2ccc(C(F)(F)F)cc2)C[C@@H](OCc2ccc(CO)cc2)O1)N1CCOCC1	none
Cc1cc(C)c(C(=O)Nc2ccccc2)c(SCC(=O)Nc2ccc(Br)cc2C)n1	none (no result: DRD3 antagonist)
CCCc1nc2oc3c(NCCN(C)C)ncnc3c2c2c1CCCC2	DRD3 antagonist -54
CN1CCN(c2ccc(NC(=O)CN3CCOCC3)cc2F)CC1	none
CC(=O)c1ccc(O)c(CSc2nncn2C)c1	D1 antagonist -32
COc1cc2c(cc1OC)n(Cc1cccc(C(F)(F)F)c1)c(=O)n1nc(-c3ccccc3)nc21	none (no result: DRD3 antagonist)
CC(Sc1nc2ccccc2s1)C(=O)c1c(N)n(C)c(=O)n(C)c1=O (centres undefined)	D1 antagonist -42
COc1c(Br)cc2c(C)c(C(=O)O)oc2c1Br	DRD3 agonist 33
CCc1ccc(S(=O)(=O)c2cnc3ccc(OC)cc3c2N2CCCC(C)C2)cc1 (centres undefined)	D1 antagonist -56 (no result: DRD3 antagonist)
CCOc1ccc(/C=N/OCC(=O)NC(c2ccccc2)c2ccccc2)cc1	D1 agonist 33
COc1ccc(C(=O)Nc2ccccc2-c2nc3ccccc3s2)c(OC)c1	none (no result: DRD3 antagonist)
CCC(C)[C@H](NC(=O)C1CC(=O)N(c2ccc3c(c2)OCO3)C1)C(=O)NC1CCCCC1 (some centres undefined)	none
Cc1ccc(CCNC(=O)CCS(=O)(=O)c2cc3c(cc2C)NC(=O)CO3)cc1	D1 antagonist -86.0!
Cc1nc2c(C#N)cnn2c2c1CCN(Cc1ccccc1)N2C	none (no result: D1 antagonist)
O=C(NNC(=O)c1cc(-c2cccc(Br)c2)nc2ccccc12)c1csc(N2CCOCC2)n1	D1 antagonist -84.0
Oc1ccccc1N=Cc1c(O)ccc2ccccc12	D1 agonist 101
Oc1ccc2ccccc2c1/C=N/Nc1nnc(-c2ncc[nH]2)c2ccccc12	D1 agonist 36.2
CN(Cc1ccccc1)c1ccc(-c2nc(-c3cccnc3)no2)cc1[N+](=O)[O-]	none (no result: DRD3 antagonist)
CCC/C=C1/CCCOC(C(=O)NCc2ccc(C)o2)(C(F)(F)F)C1 (centres undefined)	none (no result: D1 agonist, D1 antagonist, D1 potentiator)
O=S(=O)(Nc1cc(S(=O)(=O)N2CCOCC2)ccc1Cl)c1ccccc1	none (no result: D1 agonist, D1 antagonist, D1 potentiator)
O=C(CN1CCN(C2CCCCC2)CC1)c1c[nH]c2ccccc12	DRD3 antagonist -68.9
Cc1ccc(S(=O)(=O)N2CCCCC2)cc1NC(=O)C1CCN(C(=O)OC(C)(C)C)CC1	none (no result: D1 agonist, D1 antagonist, D1 potentiator)
COC(=O)c1cc(-c2ccccc2)n[nH]1	none
COCCCNC(=S)N/N=C/c1ccc(O)cc1O	DRD3 agonist 32.0
CC(Oc1ccc(Cl)cc1)C(=O)Nc1ccccc1C(=O)N1CCOCC1 (centres undefined)	none
CCOC(=O)c1c(NC(=O)CSc2ncccn2)sc2c1CCN(Cc1ccccc1)C2	DRD3 antagonist -81.0, D1 antagonist -77.7
COc1ccc(CN(C)C(=O)c2ccc(OCC(=O)Nc3cccc(C(F)(F)F)c3)c(OC)c2)cc1	none (no result: D1 agonist, D1 antagonist, D1 potentiator)
COc1ccc(NC(=O)c2cc(-c3cc(F)ccc3OCC3CCCO3)n[nH]2)cc1OC (centres undefined)	none (no result: D1 agonist, D1 antagonist, D1 potentiator)
COc1ccccc1N1CCN(C2CCN(S(=O)(=O)c3ccc4ccccc4c3)CC2)CC1	DRD3 antagonist -54.0
COc1ccc(Cn2c(-c3ccc(OC)cc3)nc3c(c(=O)c4ccccc4n3C)c2=O)cc1	none (no result: DRD3 antagonist, DRD3 agonist)
CC(=O)c1ccc(OCC(O)CN2CCC(C)CC2)cc1 (centres undefined)	none
CCCc1ccc(S(=O)(=O)NCCc2ccncc2)cc1	none
CCCCCCCCOC(=O)c1cc([N+](=O)[O-])c(Sc2ncnc3nc[nH]c23)c([N+](=O)[O-])c1	DRD3 antagonist -54.7 (no result: D1 agonist, D1 antagonist, D1 potentiator)
Cc1ccc(-c2nc(CN(C)C3CCOC3)c(C)o2)s1 (centres undefined)	none
O=c1cc(C(F)(F)F)[nH]c2c(OC(F)(F)F)cccc12	none
CNC(=O)C(=O)Nc1c(C)cc(C)cc1C	D1 antagonist -36
CCn1c(/C=C/c2c[nH]c3ccccc23)nc2ccccc2c1=O	none
O=C(N1CCOCC1)N1[C@H](COCc2ccccc2)C=CS1(=O)=O	none (no result: D1 agonist, D1 antagonist, D1 potentiator)
COc1cccc(C(=O)/C=C/Nc2ccc(S(=O)(=O)Nc3ccc(C(C)=O)cc3)cc2)c1	D1 antagonist -34
O=C(O)c1ccc(S(=O)(=O)NN=Cc2c[nH]c3ccccc23)cc1	none (no result: D1 agonist, D1 antagonist, D1 potentiator)
Cc1cccc(N2CCN(CCNC(=O)C3COc4ccccc4C3)CC2)c1C (centres undefined)	D1 antagonist -51 (no result: DRD3 antagonist)
Cc1ccc(NC(=O)COc2ccccc2)cc1S(=O)(=O)N1CCCCCC1	none
CN(Cc1ccccc1)C(=O)COC(=O)c1ccccc1NS(=O)(=O)c1cccc(N)c1	D1 antagonist -32
O=C(Nc1cccc(Cl)c1Cl)c1ccc2c(c1)N(Cc1cccc(Cl)c1)C(=O)c1ccccc1S2(=O)=O	none (no result: DRD3 antagonist)
Cc1cc(C)cc(Nc2cc(C(=O)NCc3ccccc3)c3ccccc3n2)c1	none (no result: DRD3 antagonist)
COc1cc(/C=C2\SC(=Nc3ccc(O)cc3)NC2=O)cc(OC)c1OC	none
O=C1COc2ccc(-c3cc(-c4ccccc4)c4c(n3)-c3cc(Cl)ccc3OC4)cc2N1	none (no result: DRD3 antagonist)
Oc1c(Cl)cc(Cl)cc1/C=N/c1nccs1	none
CC1Cc2ccccc2N1S(=O)(=O)c1cccs1 (centres undefined)	DRD3 antagonist -110
O=C(NCc1ccc2c(c1)OCO2)c1nc(S(=O)(=O)Cc2ccccc2F)ncc1Cl	DRD3 antagonist -92, D1 antagonist -49
N#C/C(=C/c1ccc(O)cc1)C(=O)NCc1ccc(Cl)cc1	D1 agonist 34
CCOC(=O)CC1(NC(=O)c2cc(COc3ccc(F)c(F)c3)on2)CCCCC1	D1 agonist 31.2
CS(=O)(=O)c1ncc(Cl)c(C(=O)N(Cc2ccc(Cl)cc2)Cc2ccco2)n1	D1 antagonist -63.1 (no result: DRD3 antagonist)
Cc1cccc([C@@H]2[C@@H]3C(=O)N(Cc4ccccc4)C(=O)[C@@H]3[C@]3(Cc4ccccc4)C(=O)N(c4cccc(Cl)c4)C(=O)N23)c1	none
FC(F)(F)c1cccc(NC(=S)NC2CCCC2)c1	D1 antagonist -35.5
